Rows were chosen to be rich in hits. Some 1.2% of all compounds tested hit in one or more screens of this group.
FPR ligand = human FPR ligands by binding competition, primary screen, cell-based, FPRL1 counter-screen, flow cytometry. fMet-Leu-Phe receptor (Homo sapiens), P21462. FPR-expressing cells, fluorescent ligand binding. actives 0.74% (n = 24,000). inhibition, % (no concentration beside the values). AID 440, 2006;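 note: 0% = buffer wells and 100% = receptor blocker peptide wells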
FPRL1 binder = human FPRL1 ligands by binding competition, primary screen, cell-based, FPR counter-screen, flow cytometry | N-formyl peptide receptor 2 (Homo sapiens), P25090 | FPRL1-expressing cells, fluorescent ligand binding inhibition | inhibition, % (concentration not given with the values) | actives 0.3% (n = 24,000);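 note: 0% = buffer alone and 100% = receptor blocker peptide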
Target sequence (P25090 whole entry, looked up): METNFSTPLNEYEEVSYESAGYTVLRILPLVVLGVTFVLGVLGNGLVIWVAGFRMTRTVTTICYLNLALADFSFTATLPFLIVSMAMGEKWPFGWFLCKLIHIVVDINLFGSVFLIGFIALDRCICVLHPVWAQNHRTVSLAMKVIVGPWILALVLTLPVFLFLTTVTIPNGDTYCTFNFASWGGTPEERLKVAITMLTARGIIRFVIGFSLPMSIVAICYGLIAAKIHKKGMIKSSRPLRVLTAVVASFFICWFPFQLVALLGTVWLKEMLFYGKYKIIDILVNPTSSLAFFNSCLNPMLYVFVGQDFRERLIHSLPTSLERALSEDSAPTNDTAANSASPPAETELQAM
QS inhibitor = S. aureus quorum sensing inhibitors, primary screen, RNAIII-GFP reporter, flow cytometry | inhibition, % at 2 µM | AID 527, 2006 | actives 0.3% (n = 24,000) | S. aureus RN6390 RNAIII-GFP reporter, AIP-induced, flow cytometry 3 h;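 active = share of bacteria positive for the green fluorescent reporter and its mean brightness both inhibited by 50% or more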;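 note: 0% = AIP-stimulated control and 100% = unstimulated bacteria without AIP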
The depositor's hits bear a star; / = not tested or not shown. Cut-off read from the data, not from the text of the source, unless noted: active = inhibition above about 30%; inconclusive = no clear call, values can overlap the other calls; inactive = below that.

SMILES	FPR ligand	FPRL1 binder	QS inhibitor
Cc1ccc(CCNC(=O)C2CCCN(c3nc4ccccc4o3)C2)cc1 (stereo not given)	3.5	3.2	1.1
COc1ccccc1Oc1c(C)oc2c(CN3CCN(CCO)CC3)c(O)ccc2c1=O	-5.7	0.7	/
Cc1cccc(-n2nc3c(c2NC(=O)CCC2CCCCC2)CS(=O)C3)c1C (stereo not given)	16.5	12.8	-0.6
CCOc1ccc(CCNC(=O)C2CCN(c3nn4c(=O)cc(C)nc4s3)CC2)cc1OCC	5.1	2.7	5.9
O=C(O)CC1Oc2ccc(Cl)cc2NC1=O (stereo not given)	-38.1	36.7*	4.4
CC1CCCCN1C(=O)CSc1nnc(-c2ccc(Cl)s2)o1 (stereo not given)	5.5	-1.1	5.3
CCN(CC)c1ccc(C=N/C(C#N)=C(\N)C#N)cc1	4.3	68.3*	7.1
O=C(NCc1ccccc1)c1cnc2n(c1=O)CCS2	-0.4	-0.6	-2.8
COc1cc(NC(=O)c2ccc(COCC(F)(F)F)o2)cc(OC)c1OC	-6.8	2.4	2.5
COCCCN1C(=O)C(O)=C(C(C)=O)C1c1ccccn1 (stereo not given)	7.1	-2.9	0.3
COC(=O)CC1Oc2ccc(C)cc2NC1=O (stereo not given)	-4.8	4.8	-7.3
CCCOc1ccc2c(=O)c(-c3cc(C(=O)OC)oc3C)c(C)oc2c1	0.7	0.1	/
CCN1C(=O)/C(=C2\SC(=S)N(CCCOC)C2=O)c2ccccc21	22.9	32.8*	/
Cc1c(C(=O)NC2CC2)oc2ccc(S(=O)(=O)N3CCCCCC3)cc12	5.2	2.1	-1.5
CN(C=O)CP(=O)(O)CCN1CCCC1=O	0.1	3.1	-0.7
O=C(C1=C(O)C(=O)N(CCN2CCOCC2)C1c1ccccc1)c1cccs1 (stereo not given)	44.2*	28.4	/
COc1ccc(-c2cn3cccnc3n2)cc1NC(=O)CC(C)C	3.1	39.5*	-5.2
CCCOC(=O)NC(CC)COC(=O)Nc1cccc(C)c1C (stereo not given)	-4.0	-5.8	3.9
N#CC(C(=O)c1ccco1)c1ccccn1 (stereo not given)	-0.1	-4.8	-0.2
C=CCOc1cccc(C2C(C(=O)c3ccco3)=C(O)C(=O)N2Cc2ccncc2)c1 (stereo not given)	13.1	-7.5	/
COc1ccc(OC)c(C2C(C(=O)c3ccc(C)o3)=C(O)C(=O)N2CCCN2CCOCC2)c1 (stereo not given)	1.8	-1.7	/
CCOC(=O)c1c(NC(=O)CSc2nnc(CNC(=O)c3ccco3)n2C)sc2c1CCC2	5.4	6.2	-2.4
CCOC(=O)c1ccc(-c2c(C(=O)OCC)oc3cc(O)c(CC)cc3c2=O)o1	4.0	5.4	-0.1
CCc1c(C)sc(NC(=O)c2cc(C)on2)c1C#N	6.2	-3.2	90.5*
Cc1nc2sc(C(c3ccc(Cl)cc3)N3CCN(c4ccccc4F)CC3)c(O)n2n1 (stereo not given)	8.1	-0.8	0.6
SMILES	FPR ligand	FPRL1 binder	QS inhibitor
COc1ccc(S(=O)(=O)Nc2ccccc2SC)cc1C	-1.2	1.5	-0.8
CCOc1ccccc1CNC(=O)C1CCN(C(=O)c2sccc2-n2cccc2)CC1	4.4	0.0	-1.2
CSc1ccccc1NS(=O)(=O)c1ccccc1	30.9*	29.1	-13.5
O=C(C1CC1)N1CCc2cc(Br)cc(S(=O)(=O)NCC3COc4ccccc4O3)c21 (stereo not given)	-2.8	6.8	-4.2
CCCC(=O)Nc1cc(-c2cn3cccnc3n2)ccc1OC	-1.4	47.3*	-4.3
CC1N=C2c3ccccc3N=C(SCc3cc(=O)n4ccccc4n3)N2C1=O (stereo not given)	1.1	-6.4	-2.3
CCN(CC)c1ccc(-c2c(C#N)c(N)nc(OC)c2C#N)cc1	-6.0	-2.3	14.2
O=C(C1=C(O)C(=O)N(CCCN2CCOCC2)C1c1ccccn1)c1cccs1 (stereo not given)	-2.2	-6.9	/
Cc1c(C(=O)NC2CCCc3ccccc32)oc2ccc(S(=O)(=O)N3CCOCC3)cc12 (stereo not given)	37.8*	7.9	0.4
CCc1ccc(NC(=O)CCNS(=O)(=O)c2cccc3nonc23)cc1	8.3	2.1	-0.9
COC(=O)C1=C(C)NC(=O)CC1c1cccc(Cl)c1Cl (stereo not given)	2.6	-5.6	7.6
NS(=O)(=O)c1cc2c(cc1Cl)NC=NS2(=O)=O	-9.9	5.9	-1.1
CCOC(=O)C1=C(C)NC(C)=C(C(=O)OC)C1c1cccc(Cl)c1Cl (stereo not given)	-4.0	-5.4	53.8*
O=C(NC1CCCCC1)C(c1ccco1)N(Cc1cccnc1)C(=O)C1COc2ccccc2O1 (stereo not given)	3.6	3.1	-0.5
CCOC(=O)N1CCC(NC(=O)Cn2nc(Cc3ccncc3)c3ccccc3c2=O)CC1	0.1	6.9	44.4
COc1ccc(-c2cn3cccnc3n2)cc1NC(=O)c1ccc(Br)o1	3.0	10.4	0.2
COCc1nnc(NC(=O)c2ccc(S(=O)(=O)N(C)C3CCCCC3)cc2)o1	1.4	-0.6	-4.5
COc1ccc(OC)c(C2C(C(=O)c3ccco3)=C(O)C(=O)N2CCCN2CCOCC2)c1 (stereo not given)	49.8*	1.3	/
COc1ccc(S(=O)(=O)NC(C)C(=O)Nc2cccc(C(C)=O)c2)cc1 (stereo not given)	11.2	47.0*	0.1
CCOC(=O)CCC(=O)O[C@H]1[C@H](O[C@@H]2[C@@H](C)[C@H](O[C@H]3C[C@@](C)(OC)[C@@H](O)[C@H](C)O3)[C@@H](C)C(=O)O[C@H](CC)[C@@](C)(O)[C@H](O)[C@@H](C)C(=O)[C@H](C)C[C@@]2(C)O)O[C@H](C)C[C@@H]1N(C)C	-0.4	-2.5	51.8*
CCOc1ccc(/C(O)=C2/C(=O)C(=O)N(CCCn3ccnc3)C2c2cccs2)cc1Cl (stereo not given)	7.1	-3.7	/
O=C(NCCCc1ccccc1)c1cnc2n(c1=O)CCS2	-1.2	-3.9	56.0*
CCCc1cc(C(=O)Nc2sc(C)c(CC)c2C#N)no1	13.0	-3.3	5.9
O=C1CSC(c2cn(-c3ccccc3)nc2-c2cccs2)N1CC1CCCO1 (stereo not given)	-0.2	-3.7	0.6
COC(=O)C(C)NS(=O)(=O)c1ccc(NC(C)=O)cc1 (stereo not given)	-15.0	7.3	-1.4
SMILES	FPR ligand	FPRL1 binder	QS inhibitor
CCOCC(=O)Nc1ccc(-c2cn3cccnc3n2)cc1	1.6	1.9	10.2
COc1ccc2c3c(c(=O)oc2c1OCC(N)=O)CCCC3	-0.4	-2.9	7.5
Cn1c(Cc2ccccc2)nnc1SCC(=O)c1ccc(Br)s1	-0.9	2.5	7.1
CCOc1ccc(CCNS(=O)(=O)c2cnc[nH]2)cc1OCC	3.3	-1.6	-3.2
COc1ccccc1Oc1c(C)oc2c(CN(C)C)c(O)ccc2c1=O	22.4	30.5*	/
C=CCOc1cccc(C2C(C(=O)c3ccco3)=C(O)C(=O)N2CCN2CCOCC2)c1 (stereo not given)	62.6*	-2.3	/
Cn1c(N2CCC(C(N)=O)CC2)nc2c1c(=O)n(Cc1ccc(Br)cc1)c(=O)n2C	-6.8	-2.0	-1.1
